BL2 CD40 inh = inhibitors of CD40-induced NF-kB signaling, primary screen, BL2 cells, luciferase reporter, single point. 83,000 compounds, 0.94% hits. CD40L-induced, 4 h. AID 1053188, 2014. inhibition, % at 10 µM;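 active means mean inhibition of at least 50% with a set share of replicates also reaching that level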;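 further: 0% = neutral control wells and 100% = IKK inhibitor VII at 50 µM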
Active calls of the source: *; [ ] = dose if it differs, or a comment. Shown is part of a subset that was picked to be rich in hits.

SMILES	BL2 CD40 inh
CC(=O)c1cnc(SCc2ccc(Cl)cc2)nc1C	-6
O=C(Nc1cc(=O)[nH]c2nc(-c3ccc(Cl)cc3)nn12)c1ccccc1	12
Cc1nc(-c2ccc(F)cc2)c(CC(=O)NCC(=O)Nc2ccc(F)c(F)c2)s1	-4
Cc1cc(S(=O)(=O)NCCC2=CCCCC2)ccc1Br	22
O=C(Nc1ccccn1)c1ccc(S(=O)(=O)N2CCCC2)cc1	-57
CS(=O)(=O)c1ccc(C(=O)OCC(=O)NC(=O)C2CCCCC2)cc1[N+](=O)[O-]	85*
CCC(C)N(C(=O)CSc1nnc(COc2ccccc2F)n1N)C1CCS(=O)(=O)C1 (centres undefined)	-3
Cc1cccc(OCC(=O)OC(C)C(=O)Nc2ccc(Cl)cn2)c1 (centres undefined)	8
COc1cc2c(cc1OC)[C@@H]1Cc3ccc(OC)c(OC)c3CN1CC2	3
CN=C(NC#N)Nc1ccc(C2=NNC(=O)CC2C)cc1 (centres undefined)	-11[25 µM]
O=C(CCS(=O)(=O)c1ccccc1)N(CCCN1CCOCC1)c1nc2ccccc2s1	96*
Cn1cnc([N+](=O)[O-])c1Sc1ccncn1	5
CCN1CCN(C(=O)c2ccc(-c3nc4ccccc4s3)s2)CC1	-45
CCc1c(C)nn(C(=O)/C(C#N)=C\N(C)C)c1C	1
Cc1ccc(NC(=O)c2ccc(OC(=O)c3ccco3)cc2)cc1	-36
COc1ccc(C=C(C(C)=O)C(=O)c2ccccc2)cc1	3
COC(=O)C(NC(=O)CCc1c(C)nc2ncnn2c1C)C(C)C (centres undefined)	11
CC1(C(=O)NS(=O)(=O)Cc2cccc(Cl)c2)CCN1C(=O)c1cccc(F)c1 (centres undefined)	11

Compound activity from PubChem.
